Some test systems named below: DU-145 prostate; K-562 leukemia; MALME-3M melanoma; MDA-MB-231 breast; RXF 393 renal; SF-268 CNS; SF-295 CNS; SF-539 CNS; UACC-257 melanoma; M14 melanoma.
What all share (experiment): NCI-60 one-dose screen, 48 h (100 = growth as untreated, 0 = no growth, -100 = all killed)
Settings in all cases: 10 µM

Compounds without any hit were thinned out: in the full panel of roughly 83,000, 20% have a hit.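 Interpretation: 100, growth as untreated; towards 0, rising growth inhibition; 0, no net growth; 0 to -100, cell death. Compounds scoring below 10 were considered active.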 A number with no mark means an inactive call. Activity calls are given as the source filed them.

`COc1c(-c2c3sc(=O)[nH]c3nc3c2c(=O)[nH]n3C(C)C)cc2c(c1OC)OCO2`: the growth was 108% in the assay on DU-145 prostate; 86% in the assay with K-562 leukemia; 80.3% in the assay on MALME-3M melanoma; 108% with MDA-MB-231 breast; 110% with RXF 393 renal; 102% in the assay with SF-268 CNS. Besides, the growth in the assay with SF-295 CNS was 88.3%; in the assay on SF-539 CNS, 94.8%; in the assay on UACC-257 melanoma, 99.7%; in the assay with M14 melanoma it was 93.8%.
As for `CS(=O)(=O)Nc1ccc([N+](=O)[O-])cc1Oc1ccccc1`, the growth in the assay on DU-145 prostate was 100%; in the assay on K-562 leukemia, 78%; with MALME-3M melanoma, 92.4%; with MDA-MB-231 breast it was 118%; with SF-268 CNS, 98.4%; in the assay on SF-295 CNS it was 84.2%. The growth in the assay on SF-539 CNS is 104%; in the assay on UACC-257 melanoma, 94.7%; with M14 melanoma, 105%.
Turning to `C/C(=N/NC(=O)c1sc(=S)n(C)c1N)c1cc2cc(Cl)ccc2o1`, the growth was 87.2% in the assay on DU-145 prostate; 72.8% in the assay on K-562 leukemia; 113% in the assay with MALME-3M melanoma; 68.9% with MDA-MB-231 breast; 80.2% in the assay on SF-268 CNS; 109% with SF-295 CNS. Besides, the results for the growth with SF-539 CNS, with UACC-257 melanoma and in the assay on M14 melanoma were 99.2%, 5.89% (active) and 91.7%, respectively.
Consider `c1ccc(C2CCCCC2)c(OCCCCCN2CCNCC2)c1`, for which the growth in the assay on DU-145 prostate was 72.8%; in the assay with K-562 leukemia it was -13.1% (active); with MALME-3M melanoma, 43%; with MDA-MB-231 breast, 15.9%; in the assay with RXF 393 renal it was 36.4%; with SF-268 CNS, 70.7%. For the same molecule, the growth in the assay with SF-295 CNS was 63.5%; in the assay on SF-539 CNS, 68.7%; in the assay on UACC-257 melanoma, 19.9%; in the assay with M14 melanoma it was -66.5% (active).
`CN(C)c1ccc2cc(-c3cc4c(oc3=O)-c3ccccc3OC4O)c(=O)oc2c1` (stereo not given): the growth with DU-145 prostate was 11%; with K-562 leukemia, -55.8% (active); in the assay with MALME-3M melanoma it was -59.3% (active); in the assay on MDA-MB-231 breast, -39.8% (active); with SF-268 CNS it was 56.9%; with SF-295 CNS it was -56.4% (active). The growth was 19% in the assay on SF-539 CNS, 42.9% in the assay with UACC-257 melanoma and -47.8% (active) in the assay on M14 melanoma.
Take `Cc1ccc(/C=C2\CN(Cc3cn(CCNc4ccnc5cc(Cl)ccc45)nn3)C/C(=C\c3ccc(C)cc3)C2=O)cc1`: the growth in the assay with DU-145 prostate is -98.5% (active); with K-562 leukemia it was -14.7% (active); in the assay with MALME-3M melanoma, -14.9% (active); with MDA-MB-231 breast, -27.6% (active); in the assay on RXF 393 renal it was -89% (active); with SF-268 CNS, -70.7% (active). In addition, the growth in the assay on SF-295 CNS is -58.8% (active); with SF-539 CNS it was -51.9% (active); in the assay with UACC-257 melanoma, -41.1% (active); in the assay on M14 melanoma, -41.7% (active).
On to `COc1cc(CSc2nc3ccc(C)cc3c(=O)n2Cc2ccccc2)cc(OC)c1OC`, for which the growth in the assay on DU-145 prostate is 9.78% (active); in the assay on K-562 leukemia it was 13.8%; in the assay on MALME-3M melanoma it was 30.1%; in the assay on MDA-MB-231 breast, 44.4%; in the assay on RXF 393 renal, -16.9% (active); in the assay with SF-268 CNS it was 51.5%. In addition, the growth in the assay with SF-295 CNS is 31%; in the assay with SF-539 CNS, -16.4% (active); with UACC-257 melanoma, 47.4%; with M14 melanoma, 35.6%.
As for `CCCCCCCCCCN=C(c1ccc(N(C)C)cc1)c1ccc(N(C)C)cc1`, the growth in the assay on DU-145 prostate is 28.5%; with K-562 leukemia it was 10.1%; with MALME-3M melanoma it was 62%; in the assay on MDA-MB-231 breast, 49.5%; in the assay with RXF 393 renal, 3.59% (active); with SF-268 CNS it was 57.5%. Also, the growth with SF-295 CNS was 14%; in the assay on SF-539 CNS it was 10.9%; in the assay with UACC-257 melanoma, 28.3%; in the assay on M14 melanoma, -18% (active).
Consider `C(=C\c1nc2ccccc2s1)/c1ccc(N2CCOCC2)s1`, for which the growth is 92.4% in the assay on DU-145 prostate; 31.8% in the assay with K-562 leukemia; 103% in the assay on MALME-3M melanoma; 75.5% with MDA-MB-231 breast; 98.2% in the assay with SF-268 CNS; 69% with SF-295 CNS. Besides, the growth with SF-539 CNS was 81.1%; with UACC-257 melanoma, 90.2%; with M14 melanoma it was 36.6%.
On to `Cc1cc(Nc2cccc(F)c2)nc(NCc2ccccc2)n1`, for which the growth in the assay on DU-145 prostate was 22.8%; with K-562 leukemia, 13.3%; in the assay with MALME-3M melanoma, 43.9%; in the assay with MDA-MB-231 breast, 20.9%; in the assay on RXF 393 renal, 76.6%; in the assay with SF-268 CNS it was 40.4%. Also, the growth is 16.7% in the assay with SF-295 CNS, 56.8% with SF-539 CNS, 29.8% in the assay on UACC-257 melanoma and 28.5% in the assay with M14 melanoma.
Turning to `CCc1ccc(-c2nnc(COc3ccc(-c4nc5ccccc5[nH]4)cc3OC)o2)cc1`, the growth is 48.1% in the assay with DU-145 prostate; 33% with K-562 leukemia; 47.6% with MALME-3M melanoma; 10.5% with MDA-MB-231 breast; 68.7% in the assay with RXF 393 renal; 52.8% in the assay with SF-268 CNS. The growth with SF-295 CNS was 79.3%; in the assay with SF-539 CNS, 6.55% (active); with UACC-257 melanoma, 88.7%; with M14 melanoma it was 56.5%.
Consider `COc1ccccc1S(=O)(=O)Nc1ccc2c(c1)CN(C)C(=O)N2`, for which the growth in the assay on DU-145 prostate was 77.8%; with K-562 leukemia, 28.6%; in the assay on MALME-3M melanoma, 32.2%; in the assay on MDA-MB-231 breast, 54.7%; in the assay on RXF 393 renal, 73.3%; in the assay on SF-268 CNS, 72.9%. Besides, the growth is 5.34% (active) in the assay with SF-295 CNS, 50.1% in the assay on SF-539 CNS, 33.8% in the assay on UACC-257 melanoma and 47.8% in the assay on M14 melanoma.
Take `Clc1cc(Cl)c(Cl)c(-c2nc(-c3cccnc3)cs2)c1`: the growth in the assay on DU-145 prostate was 37.2%; with K-562 leukemia, 12%; with MALME-3M melanoma, 28.6%; with MDA-MB-231 breast it was 74%; with SF-268 CNS, 85.8%; with SF-295 CNS, 100%. Besides, the figures for the growth with SF-539 CNS, in the assay with UACC-257 melanoma and in the assay on M14 melanoma were 81.4%, 64.2% and 51.8%, respectively.
As to `O=S(=O)(NC1c2ccccc2Oc2ccccc21)c1ccccc1`, the growth in the assay on DU-145 prostate is 112%; in the assay on K-562 leukemia, 91.3%; in the assay on MALME-3M melanoma it was 97.8%; in the assay with MDA-MB-231 breast, 100%; in the assay on RXF 393 renal it was 86.6%; with SF-268 CNS it was 98.9%. Besides, the growth in the assay with SF-295 CNS was 97.8%; in the assay on SF-539 CNS, 93.7%; with UACC-257 melanoma, 98.2%; in the assay on M14 melanoma, 98.7%.

Values taken from PubChem BioAssay (NCI).
